Test results from PubChem BioAssay AID1211 (NMMLSC, 2008).
Activity calls are given as the source filed them. No rule for the calls is given here.

Target: Estrogen receptor (Homo sapiens) (UniProt P03372)
Assay: displacement of fluorescent estrogen from ERalpha – cell-based, Cos7 ERalpha-GFP, flow cytometry, primary screen (AID 1211);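 also: 0% = DMSO vehicle wells and 100% = no E2-Alexa633 signal left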
Settings: fluorescent ligand competition, at 10 µM, active compounds read high

Estrogen receptor (Homo sapiens), sequence (P03372 whole entry, looked up): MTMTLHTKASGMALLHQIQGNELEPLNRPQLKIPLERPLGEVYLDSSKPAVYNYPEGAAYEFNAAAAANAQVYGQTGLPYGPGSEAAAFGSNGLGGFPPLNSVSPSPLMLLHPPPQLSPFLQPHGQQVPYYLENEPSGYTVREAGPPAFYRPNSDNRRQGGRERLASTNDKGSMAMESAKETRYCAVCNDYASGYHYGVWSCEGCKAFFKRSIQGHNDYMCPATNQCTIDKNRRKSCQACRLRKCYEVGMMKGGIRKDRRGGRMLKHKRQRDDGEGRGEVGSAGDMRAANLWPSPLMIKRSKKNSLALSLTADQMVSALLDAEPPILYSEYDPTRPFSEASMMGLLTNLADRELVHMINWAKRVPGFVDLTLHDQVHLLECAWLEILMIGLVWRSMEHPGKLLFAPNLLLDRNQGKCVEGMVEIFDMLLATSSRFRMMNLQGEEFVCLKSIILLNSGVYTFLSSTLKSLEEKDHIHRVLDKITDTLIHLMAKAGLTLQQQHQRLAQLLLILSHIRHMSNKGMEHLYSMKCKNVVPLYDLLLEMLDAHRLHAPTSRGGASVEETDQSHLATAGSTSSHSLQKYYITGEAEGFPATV

| SMILES | inhibition of ligand binding |
| --- | --- |
| CC(=O)Oc1ccc(C2Nc3c(C(=O)O)ccc([N+](=O)[O-])c3C3C=CCC32)cc1 (stereo not drawn) | 85% (active) |
| CSCCC(NC(=O)c1ccco1)C(=O)OCC(=O)Nc1sccc1C#N (stereo not drawn) | 4% (inactive) |
| O=C(CSc1nnc(-c2ccc(O)cc2)n1Cc1ccccc1)NNC(=O)c1ccc(Br)cc1 | 48% (inactive) |
| COc1ccc(NS(=O)(=O)c2ccc3c(c2)[C@H]2C=CC[C@H]2[C@@H](c2ccc(F)cc2)N3)cc1 | 14% (inactive) |
| COc1cccc(C2Nc3c(F)cc(Br)cc3C3C=CCC32)c1OC (stereo not drawn) | 60% (inactive) |
| Cc1ccc(OCc2ccoc2C(=O)O)cc1C | 0% (inactive) |
| Cc1ccc(S(=O)(=O)Cc2ccc(C(=O)O)o2)cc1 | 34% (inactive) |
| CC(C)C1Nc2ccc(S(N)(=O)=O)cc2C2C=CCC21 (stereo not drawn) | 70% (active) |
| Clc1ccc2c(c1)[C@H]1OCC[C@H]1[C@@H](c1ccco1)N2 | 0% (inactive) |
| CCOC(=O)C1=C(C)NC(=O)NC1c1ccco1 (stereo not drawn) | 56% (inactive) |
| O=C(O)c1cc(-c2ccc(O)cc2)nc2ccccc12 | 5% (inactive) |
| CCc1cc2c3c(c(=O)oc2cc1OCC(=O)O)CCCC3 | 10% (inactive) |
| COc1ccc(-n2cc3c(c(C#N)c2=N)CC(C)(C)CC3=O)cc1 | 29% (inactive) |
| CCC(Oc1ccc2c3c(c(=O)oc2c1C)CCC3)C(=O)OC (stereo not drawn) | 15% (inactive) |
| COc1ccc(C(=O)N/N=C(\C)c2ccc3c(c2)C2C=CCC2C(c2ccccc2)N3)cc1 (stereo not drawn) | 73% (active) |
| O=c1cc(CSc2nnnn2-c2ccccc2)nc(Nc2ccc(F)cc2)[nH]1 | 26% (inactive) |
| O=[N+]([O-])c1cc(/C=N/N2CCN(C3c4ccccc4-c4ccccc43)CC2)ccc1Cl | 21% (inactive) |
| O=C1CC(c2ccncc2)c2cc3c(cc2N1)OCCO3 (stereo not drawn) | 0% (inactive) |
| CCCOc1cc(OCCC)c2c3c(c(=O)oc2c1)CCCC3 | 3% (inactive) |

| SMILES | inhibition of ligand binding |
| --- | --- |
| COc1ccc2[nH]c3c(c2c1)CCNC3C1CC=C(C)CC1 (stereo not drawn) | 0% (inactive) |
| COc1cc([N+](=O)[O-])cc2c1NC(c1ccccc1)C1CC=CC21 (stereo not drawn) | 0% (inactive) |
| CC(Nc1ccc(N2CCNCC2)cc1[N+](=O)[O-])C12CC3CC(CC(C3)C1)C2 (stereo not drawn) | 5% (inactive) |
| COc1cc([N+](=O)[O-])cc2c1N[C@@H](c1ccc(C(=O)O)cc1)[C@H]1CC=C[C@@H]21 | 71% (active) |
| O=c1oc2cc(O)c(Cl)cc2c2c1CCCC2 | 0% (inactive) |
| O=C(O)c1cc(Cl)c2c(c1)[C@@H]1C=CC[C@@H]1[C@H](c1ccc(S(=O)(=O)N3CCOCC3)cc1)N2 | 42% (inactive) |
| O=C(COC(=O)C1CC2C=CC1C2)NCc1ccco1 (stereo not drawn) | 16% (inactive) |
| CCCCOc1cc(OCCCC)c2c3c(c(=O)oc2c1)CCCC3 | 19% (inactive) |
| COc1cc(NC(=O)c2cccs2)c(C(=O)OCC(=O)NC(=O)NCc2ccccc2)cc1OC | 24% (inactive) |
| CCc1cc2c3c(c(=O)oc2cc1OCC(=O)OC)CCCC3 | 3% (inactive) |
| COc1cc([N+](=O)[O-])cc2c1NC(c1ccc(Cl)cc1)C1CC=CC21 (stereo not drawn) | 46% (inactive) |
| COc1cc([C@@H]2Nc3ccc(S(=O)(=O)Nc4ccccc4F)cc3[C@@H]3C=CC[C@@H]32)cc(OC)c1OC | 5% (inactive) |
| CC1(C)Cc2[nH]c(=O)c(C(=O)O)cc2CO1 | 2% (inactive) |
| COc1ccc(-c2nnc(SCC(=O)c3cc(C)n(Cc4cccs4)c3C)o2)cc1 | 35% (inactive) |
| Cc1nc(-c2ccc(O)c(O)c2)cs1 | 17% (inactive) |
| CCCNC(=O)c1ccc2c(c1)C1C3CCC(C3)C1C(c1ccccc1)N2 (stereo not drawn) | 67% (active) |
| CCc1cc2c3c(c(=O)oc2cc1OC)CCCC3 | 0% (inactive) |
| CC(=O)OC1CC2(C)C(=O)CCC2C2CCc3cc(O)ccc3C12 (stereo not drawn) | 23% (inactive) |
| COc1ccc2c(c1)C1OCCC1C(c1ccco1)N2 (stereo not drawn) | 46% (inactive) |
